In general, inhibition refers to the drop in the measured response relative to a control, in per cent.

We go through seven compounds from ChEMBL document CHEMBL1961873, “Compounds: GSK PKIS; Assays: Nanosyn kinase panel” (2012).

The target of assay [1] is RAC-alpha serine/threonine-protein kinase (Homo sapiens) (UniProt P31749). The following applies: at 0.1 µM.
Assay [2] shares this target. Particulars: at 1 µM.
The target of assay [3] is RAC-beta serine/threonine-protein kinase (Homo sapiens) (UniProt P31751). Particulars: at 0.1 µM.
The target is the same in assay [4]. The following applies: at 1 µM.
For assay [5], the target named is RAC-gamma serine/threonine-protein kinase (Homo sapiens) (UniProt Q9Y243). Particulars: at 0.1 µM.
Chain of RAC-gamma serine/threonine-protein kinase (Homo sapiens) (Q9Y243 whole entry): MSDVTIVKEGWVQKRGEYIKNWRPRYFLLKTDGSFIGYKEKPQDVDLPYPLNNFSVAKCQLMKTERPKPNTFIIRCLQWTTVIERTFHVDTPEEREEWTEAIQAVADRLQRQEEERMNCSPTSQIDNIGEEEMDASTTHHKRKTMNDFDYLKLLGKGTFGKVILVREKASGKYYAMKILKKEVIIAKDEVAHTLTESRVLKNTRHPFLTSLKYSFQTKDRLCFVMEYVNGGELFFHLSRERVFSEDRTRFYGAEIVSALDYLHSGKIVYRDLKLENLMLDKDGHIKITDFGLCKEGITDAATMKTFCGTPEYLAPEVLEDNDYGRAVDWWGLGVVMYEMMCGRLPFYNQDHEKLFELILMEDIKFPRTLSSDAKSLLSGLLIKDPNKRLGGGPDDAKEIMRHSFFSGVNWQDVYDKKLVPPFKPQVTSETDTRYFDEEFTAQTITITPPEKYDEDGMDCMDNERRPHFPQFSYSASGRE
Assay [6] has the same target. Particulars: at 1 µM.
Assay [7] addresses G protein-coupled receptor kinase 6 (Homo sapiens) (UniProt P43250). The following applies: at 0.1 µM.
Assay [8] has the same target. Particulars: at 1 µM.
In assay [9] the target is T1, Rhodopsin kinase GRK7 (Homo sapiens) (UniProt Q8WTQ7).
T1 sequence (whole entry): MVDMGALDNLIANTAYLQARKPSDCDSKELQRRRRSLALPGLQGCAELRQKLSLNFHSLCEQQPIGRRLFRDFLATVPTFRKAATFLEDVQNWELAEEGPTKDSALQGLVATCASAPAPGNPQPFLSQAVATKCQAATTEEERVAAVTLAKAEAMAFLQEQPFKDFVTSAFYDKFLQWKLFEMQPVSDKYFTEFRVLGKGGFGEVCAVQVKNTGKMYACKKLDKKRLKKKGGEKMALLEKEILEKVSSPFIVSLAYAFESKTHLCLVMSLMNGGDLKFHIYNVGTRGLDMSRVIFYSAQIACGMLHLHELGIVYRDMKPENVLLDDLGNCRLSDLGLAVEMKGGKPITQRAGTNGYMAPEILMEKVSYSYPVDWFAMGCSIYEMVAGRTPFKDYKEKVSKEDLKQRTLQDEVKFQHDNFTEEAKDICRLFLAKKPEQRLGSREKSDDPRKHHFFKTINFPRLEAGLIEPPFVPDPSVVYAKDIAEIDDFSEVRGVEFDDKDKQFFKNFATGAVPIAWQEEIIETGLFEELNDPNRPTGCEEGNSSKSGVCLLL
Particulars: at 0.1 µM.

In assay [10] the target is T1, Rhodopsin kinase GRK7 (Homo sapiens). Particulars: at 1 µM.
In assay [11] the target is Serine/threonine-protein kinase MRCK alpha (Homo sapiens) (UniProt Q5VT25). Particulars: at 0.1 µM.
Chain of Serine/threonine-protein kinase MRCK alpha (Homo sapiens) (Q5VT25 whole entry): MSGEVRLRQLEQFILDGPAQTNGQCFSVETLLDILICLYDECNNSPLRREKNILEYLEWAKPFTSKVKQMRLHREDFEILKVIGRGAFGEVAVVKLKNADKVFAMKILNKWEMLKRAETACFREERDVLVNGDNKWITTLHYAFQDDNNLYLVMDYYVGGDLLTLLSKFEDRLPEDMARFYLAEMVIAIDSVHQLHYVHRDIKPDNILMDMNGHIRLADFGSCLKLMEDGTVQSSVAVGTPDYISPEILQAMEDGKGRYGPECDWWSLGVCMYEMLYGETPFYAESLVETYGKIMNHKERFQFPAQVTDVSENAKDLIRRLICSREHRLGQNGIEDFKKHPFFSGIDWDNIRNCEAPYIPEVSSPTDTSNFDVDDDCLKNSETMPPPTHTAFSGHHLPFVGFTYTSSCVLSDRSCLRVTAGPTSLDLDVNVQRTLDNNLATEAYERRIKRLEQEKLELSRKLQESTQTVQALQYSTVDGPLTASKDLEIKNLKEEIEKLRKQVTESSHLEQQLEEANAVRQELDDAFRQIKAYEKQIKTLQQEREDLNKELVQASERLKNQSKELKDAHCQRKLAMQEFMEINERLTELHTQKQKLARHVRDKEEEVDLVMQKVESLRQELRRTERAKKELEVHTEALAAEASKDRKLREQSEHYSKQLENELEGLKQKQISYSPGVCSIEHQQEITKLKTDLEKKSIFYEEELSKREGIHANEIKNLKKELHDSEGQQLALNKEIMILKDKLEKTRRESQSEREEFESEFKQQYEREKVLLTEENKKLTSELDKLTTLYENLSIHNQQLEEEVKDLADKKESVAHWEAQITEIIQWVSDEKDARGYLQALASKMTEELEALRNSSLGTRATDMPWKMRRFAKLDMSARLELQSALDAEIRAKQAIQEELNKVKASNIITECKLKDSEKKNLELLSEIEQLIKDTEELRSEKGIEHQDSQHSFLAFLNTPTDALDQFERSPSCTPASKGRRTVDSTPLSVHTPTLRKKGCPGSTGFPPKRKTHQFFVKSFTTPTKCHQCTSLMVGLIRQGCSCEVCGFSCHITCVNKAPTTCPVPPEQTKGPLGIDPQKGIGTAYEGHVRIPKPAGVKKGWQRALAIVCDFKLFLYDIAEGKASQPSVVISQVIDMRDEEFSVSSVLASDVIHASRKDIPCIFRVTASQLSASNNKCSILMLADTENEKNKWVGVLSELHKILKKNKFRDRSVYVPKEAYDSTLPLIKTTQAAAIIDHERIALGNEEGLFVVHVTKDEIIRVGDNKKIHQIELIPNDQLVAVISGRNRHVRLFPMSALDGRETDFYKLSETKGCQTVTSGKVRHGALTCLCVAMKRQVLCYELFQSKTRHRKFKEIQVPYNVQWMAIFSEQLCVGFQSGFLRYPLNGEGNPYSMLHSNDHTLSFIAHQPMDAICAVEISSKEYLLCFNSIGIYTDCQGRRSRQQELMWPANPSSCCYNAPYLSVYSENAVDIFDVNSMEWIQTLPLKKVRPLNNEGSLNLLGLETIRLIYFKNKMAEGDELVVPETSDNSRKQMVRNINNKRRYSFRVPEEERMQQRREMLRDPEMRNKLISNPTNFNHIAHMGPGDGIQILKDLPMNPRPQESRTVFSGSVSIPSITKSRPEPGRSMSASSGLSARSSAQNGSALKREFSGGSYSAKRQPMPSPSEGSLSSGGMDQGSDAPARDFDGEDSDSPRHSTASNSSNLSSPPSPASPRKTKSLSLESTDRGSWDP
The target is the same in assay [12]. Particulars: at 1 µM.
In assay [13] the target is Serine/threonine-protein kinase MRCK beta (Homo sapiens) (UniProt Q9Y5S2). Particulars: at 0.1 µM.
Assay [14] has the same target. The following applies: at 1 µM.
The target in assay [15] is Ribosomal protein S6 kinase alpha-5 (Homo sapiens) (UniProt O75582). Particulars: at 0.1 µM.
Chain of Ribosomal protein S6 kinase alpha-5 (Homo sapiens) (O75582 whole entry, looked up): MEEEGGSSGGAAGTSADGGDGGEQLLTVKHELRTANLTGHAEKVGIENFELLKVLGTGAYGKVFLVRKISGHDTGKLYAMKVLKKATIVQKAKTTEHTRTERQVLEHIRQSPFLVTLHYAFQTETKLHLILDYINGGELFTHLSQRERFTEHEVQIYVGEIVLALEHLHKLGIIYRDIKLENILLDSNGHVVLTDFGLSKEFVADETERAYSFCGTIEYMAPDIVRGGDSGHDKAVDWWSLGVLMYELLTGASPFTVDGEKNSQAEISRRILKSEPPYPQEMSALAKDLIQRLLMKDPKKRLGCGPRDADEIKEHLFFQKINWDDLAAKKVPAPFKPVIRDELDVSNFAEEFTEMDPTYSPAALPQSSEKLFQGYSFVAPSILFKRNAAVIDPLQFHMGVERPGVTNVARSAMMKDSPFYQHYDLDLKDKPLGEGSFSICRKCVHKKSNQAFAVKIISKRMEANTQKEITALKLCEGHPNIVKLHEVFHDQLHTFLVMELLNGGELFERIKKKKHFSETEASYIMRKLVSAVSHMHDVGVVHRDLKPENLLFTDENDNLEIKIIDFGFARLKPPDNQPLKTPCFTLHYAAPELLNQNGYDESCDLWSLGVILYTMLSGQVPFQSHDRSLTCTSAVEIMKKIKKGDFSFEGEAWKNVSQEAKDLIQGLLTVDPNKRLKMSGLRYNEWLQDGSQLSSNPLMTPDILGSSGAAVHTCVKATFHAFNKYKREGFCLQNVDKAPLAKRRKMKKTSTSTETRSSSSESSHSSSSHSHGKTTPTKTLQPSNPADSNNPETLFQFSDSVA
Assay [16] has the same target. The following applies: at 1 µM.
The target of assay [17] is Ribosomal protein S6 kinase alpha-4 (Homo sapiens) (UniProt O75676). Particulars: at 0.1 µM.
Chain of Ribosomal protein S6 kinase alpha-4 (Homo sapiens) (O75676 whole entry, looked up): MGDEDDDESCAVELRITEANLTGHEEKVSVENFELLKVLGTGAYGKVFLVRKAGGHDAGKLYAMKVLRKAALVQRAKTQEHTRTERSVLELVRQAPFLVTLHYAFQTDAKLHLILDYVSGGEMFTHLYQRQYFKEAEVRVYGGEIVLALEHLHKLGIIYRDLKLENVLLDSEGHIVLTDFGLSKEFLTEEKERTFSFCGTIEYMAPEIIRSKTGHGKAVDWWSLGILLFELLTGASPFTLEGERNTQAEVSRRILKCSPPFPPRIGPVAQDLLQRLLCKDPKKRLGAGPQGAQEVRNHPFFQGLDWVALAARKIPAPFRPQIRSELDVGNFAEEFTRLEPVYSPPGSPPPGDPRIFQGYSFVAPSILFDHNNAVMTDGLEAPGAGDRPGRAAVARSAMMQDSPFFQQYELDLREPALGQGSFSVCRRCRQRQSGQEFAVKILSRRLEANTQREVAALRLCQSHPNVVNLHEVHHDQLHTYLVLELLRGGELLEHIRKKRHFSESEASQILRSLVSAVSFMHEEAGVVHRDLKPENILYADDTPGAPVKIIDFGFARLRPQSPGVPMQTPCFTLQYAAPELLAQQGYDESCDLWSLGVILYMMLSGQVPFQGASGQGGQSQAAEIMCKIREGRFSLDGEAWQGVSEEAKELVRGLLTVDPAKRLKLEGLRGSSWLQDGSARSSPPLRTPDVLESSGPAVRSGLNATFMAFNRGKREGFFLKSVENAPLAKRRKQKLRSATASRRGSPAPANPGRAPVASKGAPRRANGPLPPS
The target is the same in assay [18]. Particulars: at 1 µM.
For assay [19], the target named is Ribosomal protein S6 kinase beta-1 (Homo sapiens) (UniProt P23443). The following applies: at 0.1 µM.
The target is the same in assay [20]. The following applies: at 1 µM.

Chain of G protein-coupled receptor kinase 6 (Homo sapiens) (P43250 whole entry, looked up): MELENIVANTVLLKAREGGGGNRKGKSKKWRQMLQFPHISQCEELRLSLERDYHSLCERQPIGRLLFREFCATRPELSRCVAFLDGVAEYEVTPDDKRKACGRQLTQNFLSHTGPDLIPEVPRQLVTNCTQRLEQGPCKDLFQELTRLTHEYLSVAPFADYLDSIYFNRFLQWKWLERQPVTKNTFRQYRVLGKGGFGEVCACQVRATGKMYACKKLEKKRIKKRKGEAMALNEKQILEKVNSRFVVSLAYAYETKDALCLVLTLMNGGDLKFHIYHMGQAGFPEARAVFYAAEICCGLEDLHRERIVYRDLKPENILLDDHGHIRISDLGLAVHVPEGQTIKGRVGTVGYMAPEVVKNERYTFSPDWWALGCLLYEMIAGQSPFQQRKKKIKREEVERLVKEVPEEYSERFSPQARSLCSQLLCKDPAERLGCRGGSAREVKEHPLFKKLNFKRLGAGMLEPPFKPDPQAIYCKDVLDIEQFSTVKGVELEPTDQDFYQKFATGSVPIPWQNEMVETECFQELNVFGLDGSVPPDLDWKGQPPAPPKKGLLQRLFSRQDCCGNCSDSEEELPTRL
Chain of RAC-alpha serine/threonine-protein kinase (Homo sapiens) (P31749 whole entry): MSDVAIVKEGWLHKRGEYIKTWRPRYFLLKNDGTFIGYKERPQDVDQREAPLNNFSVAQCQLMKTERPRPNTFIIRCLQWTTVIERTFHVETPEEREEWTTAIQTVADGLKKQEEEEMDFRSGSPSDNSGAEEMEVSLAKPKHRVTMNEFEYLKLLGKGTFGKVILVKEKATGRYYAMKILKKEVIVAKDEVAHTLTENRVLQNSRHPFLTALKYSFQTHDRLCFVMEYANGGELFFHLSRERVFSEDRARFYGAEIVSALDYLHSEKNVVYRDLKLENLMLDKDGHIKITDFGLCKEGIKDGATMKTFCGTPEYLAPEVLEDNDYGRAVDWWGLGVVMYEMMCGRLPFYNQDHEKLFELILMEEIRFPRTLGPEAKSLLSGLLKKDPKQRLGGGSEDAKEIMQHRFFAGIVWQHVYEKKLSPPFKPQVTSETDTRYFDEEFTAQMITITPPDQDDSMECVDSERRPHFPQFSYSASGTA

Take `Cc1ccc(C(=O)NC2CCC2)cc1-c1ccc(C(=O)NCC2CC2)cc1`: the inhibition in assay [1] was 0.45%; in assay [2] it was -0.14%; in assay [3] it was 1.03%; in assay [4] it was 1.6%; in [5], 2.92%; in [6], 2.79%. Further, the inhibition was 1.01% in [7]; 1.27% in assay [8]; 2.9% in assay [9]; 3.16% in assay [10]; 0.19% in assay [11]; 0.56% in [12]. Besides, the inhibition in assay [13] was 0.73%; in [14] it was 0.97%; in [15], 2.7%; in [16], 2.99%; in assay [17], 1.75%; in [18], 3.11%. Moreover, the results for the inhibition in assay [19] and in assay [20] were 1.12% and 0.01%, respectively.
In the case of `C[C@@H](Oc1cc(-n2cnc3ccc(OC4CCN(C)CC4)cc32)sc1C(N)=O)c1ccccc1Cl`, the inhibition in assay [1] is -2.97%; in assay [2], -3.84%; in [3], -4.17%; in [4] it was -2.31%; in assay [5] it was -2.91%; in assay [6], -1.57%. The inhibition in [7] was 4.79%; in assay [8], 6.21%; in assay [9], 10.7%; in assay [10], 3.62%; in [11] it was 0.03%; in assay [12] it was 5.65%. Further, the inhibition in assay [13] stood at 0.19%; in [14] it was 2.98%; in assay [15], 2.31%; in [16] it was 1.66%; in assay [17], 2.84%; in [18], 5.67%. Besides, the inhibition stood at 1.64% in assay [19] and 5.01% in assay [20].
With `CNC(=O)c1cncc(/C=C/c2c(C)cccc2C)c1`, the inhibition in assay [1] is -2.43%; in [2] it was -2.92%; in [3], -3.43%; in assay [4] it was -4.29%; in [5], -2.01%; in [6] it was -2.42%. Moreover, the inhibition in assay [7] is 4.6%; in [8], -0.29%; in assay [9], 1.47%; in assay [10] it was -7.66%; in [11], 1.09%; in assay [12] it was 4.17%. Also, the inhibition in [13] was -0.27%; in assay [14] it was -0.99%; in assay [15] it was -1.22%; in assay [16] it was -0.95%; in assay [17], 1.35%; in [18] it was 1.5%. Moreover, the inhibition was found to be 2.04% in assay [19] and 0.86% in [20].
`CN(C)c1ccc2c(c1)/C(=C/Nc1ccc(S(N)(=O)=O)cc1)C(=O)N2`: the inhibition in assay [1] was 0.14%; in [2], -0.46%; in assay [3], 0.75%; in [4], 1.06%; in assay [5] it was 2.06%; in assay [6], 1.85%. Besides, the inhibition in [7] was found to be 3.15%; in assay [8], 5.15%; in [9] it was 0.97%; in assay [10], 8.73%; in assay [11] it was 0.22%; in [12], 4.01%. In addition, the inhibition turned out to be 1.12% in assay [13]; 2.85% in assay [14]; 3.06% in [15]; 4.05% in assay [16]; 1.96% in assay [17]; 3.55% in assay [18]. Also, the inhibition came out at 0.19% in assay [19] and 3.09% in assay [20].
With `COc1cccc(-n2cnc3c(N/N=C/c4ccncc4)ncnc32)c1`, the inhibition in [1] is -4.15%; in [2], -3.41%; in [3] it was -3.57%; in assay [4], -4.73%; in assay [5], -4.17%; in [6], -3.32%. Further, the inhibition in assay [7] worked out at 2.45%; in assay [8], 8.28%; in [9] it was 1.71%; in [10], 5.64%; in assay [11], 1.59%; in assay [12] it was 3.69%. For the same compound, the inhibition is 0.38% in [13]; 0.7% in [14]; -0.31% in assay [15]; 1.02% in assay [16]; 2.44% in assay [17]; 3.95% in assay [18]. Further, the figures for the inhibition in [19] and in assay [20] were -0.32% and 1.15%, respectively.
As for `COc1cc(C)c(N(C)C(=O)CN(C)C)cc1Nc1nc(Nc2cccc(F)c2C(N)=O)c2cc[nH]c2n1`, the inhibition is -1.91% in [1]; -1.8% in [2]; -3.1% in [3]; -2.1% in [4]; -2.47% in [5]; -1.39% in [6]. For the same compound, the inhibition in assay [7] is 3.68%; in assay [8], 17.8%; in assay [9], -0.46%; in assay [10], -6.16%; in [11], 0.58%; in [12], 0.78%. For the same compound, the inhibition in [13] was determined as 1.08%; in assay [14], 1.21%; in [15], 1.09%; in assay [16], 0.49%; in assay [17], 1.07%; in assay [18] it was 2.79%. For the same compound, the inhibition in [19] amounted to 2.18%; in [20], 1.42%.
`CCC(=O)Nc1ccc(C)c(-c2ccc(C(=O)NCC3CC3)cc2)c1`: the inhibition in [1] is 0.29%; in assay [2], 0.52%; in assay [3] it was 2.4%; in assay [4], 1.7%; in assay [5], 0.86%; in assay [6], 2.4%. The inhibition in assay [7] was found to be 4.21%; in [8], 3.82%; in assay [9], 8.7%; in assay [10], 1.14%; in [11], 0%; in assay [12], 1.8%. Also, the inhibition in assay [13] was -0.7%; in [14] it was 0.23%; in [15], 0.17%; in [16] it was -0.98%; in [17] it was 1.96%; in assay [18], 2.63%. For the same compound, the inhibition in assay [19] was determined as 0.91%; in assay [20] it was 1.77%.
